Screening results as filed in PubChem.
pPAFAH FP inh: pPAFAH (human) enzyme inhibition | inhibition, % at 3.39 µM | 330,000 compounds, 1.5% hits | Q13093 | recombinant pPAFAH, FP-rhodamine probe fluorescence polarization;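 active = inhibition above the mean inhibition across the screen plus 3 SD, cut at about 25% in these data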;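 also: inhibitors block binding of the rhodamine activity-based probe so polarization drops; 0% = enzyme with DMSO and 100% = wells lacking pPAFAH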
Target sequence (Q13093 whole entry, looked up): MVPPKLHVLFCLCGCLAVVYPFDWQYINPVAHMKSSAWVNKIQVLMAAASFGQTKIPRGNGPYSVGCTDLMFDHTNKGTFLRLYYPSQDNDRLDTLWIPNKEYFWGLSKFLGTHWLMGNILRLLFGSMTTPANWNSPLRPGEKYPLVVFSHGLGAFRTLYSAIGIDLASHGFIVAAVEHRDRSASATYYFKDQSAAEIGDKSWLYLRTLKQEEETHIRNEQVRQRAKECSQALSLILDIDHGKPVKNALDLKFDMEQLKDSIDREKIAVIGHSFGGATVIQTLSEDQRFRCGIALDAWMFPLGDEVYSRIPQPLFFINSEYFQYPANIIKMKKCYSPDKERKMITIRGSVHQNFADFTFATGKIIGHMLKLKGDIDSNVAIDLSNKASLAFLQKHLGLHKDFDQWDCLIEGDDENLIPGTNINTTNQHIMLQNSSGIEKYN
PAFAH1B2 inh: PAFAH1B2 (human) inhibition | P68402 | recombinant PAFAH1B2, FP-rhodamine activity probe, fluorescence polarization | inhibition, % at 3.39 µM | 340,000 compounds, 1.2% hits | AID 492953;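 active = inhibition above the mean of all tested compounds plus 3 SD, cut at about 24% in these data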;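 also: 0% = enzyme with DMSO and 100% = wells lacking PAFAH1B2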
PAFAH2 inh: inhibitors of human PAFAH2; Q99487; recombinant PAFAH2, FP-rhodamine activity probe, fluorescence polarization; inhibition, % at 3.39 µM; 340,000 compounds, 0.99% hits;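 active = inhibition above the mean over all tested compounds plus 3 SD, cut at about 30% in these data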;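 also: inhibitors block probe labeling of enzyme so polarization drops; 0% = enzyme with DMSO and 100% = wells lacking PAFAH2 protein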
PAFAH1B3 FP inh: blocks human PAF acetylhydrolase 1B catalytic subunit 3. Q15102. recombinant PAFAH1B3, FP-rhodamine probe, fluorescence polarization. inhibition, % at 3.39 µM. 340,000 compounds, 0.28% hits. AID 492972;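 active = inhibition above the screen-wide average of all tested compounds plus 3 SD, cut at about 25% in these data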;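 also: 0% = enzyme with DMSO only and 100% = wells lacking PAFAH1B3 protein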
PKA-R2B activ: activators of human PKA-R2B complex; PKA-R2B holoenzyme dissociation, Cy5-IP20 fluorescence polarization; R2B truncated from residue 108, S112A mutant; 0% DMSO only, 100% 113 µM cGMP; activation, % at 11.4 µM; 340,000 compounds, 0.079% hits;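 active = activation above a cutoff set at the mean over all compounds plus 3 SD, cut at about 18% in these data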;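 also: higher means more holoenzyme dissociation and a rise in polarization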
PKA-R1A activ: activators of PKA-R1A complex | P00514+P68181 | PKA-R1A dissociation, Cy5-IP20 fluorescence polarization; scaled: DMSO 0%, 113 µM cGMP 100% | activation, % at 11.4 µM | 340,000 compounds, 0.083% hits;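 active = percent activation above the mean of all tested compounds plus 3 SD, cut at about 19% in these data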;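 also: higher means more PKAc released from R1A so a rise in polarization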
* = called active by the depositor; / = no result given. Rows were chosen to be rich in hits. Some 2.6% of all compounds tested hit in one or more screens of this group.

SMILES | pPAFAH FP inh | PAFAH1B2 inh | PAFAH2 inh | PAFAH1B3 FP inh | PKA-R2B activ | PKA-R1A activ
CC(=O)N1c2ccc(S(=O)(=O)NCC3CCC(C(=O)NC4CCCCC4)CC3)cc2CC1C (configuration not stated) | 4 | 7 | -6 | -5 | -4 | -7
Cc1noc(C)c1S(=O)(=O)N(C)C[C@H]1Oc2ccc(NC(=O)NC3CCCCC3)cc2C(=O)N([C@H](C)CO)C[C@@H]1C | 4 | -2 | -14 | 5 | -6 | -1
O=C(/C(=N\Nc1ccc(Br)cc1)Sc1nnnn1-c1ccccc1)c1ccccc1 | 0 | 20 | 8 | 11 | 0 | 11
Cc1cc(-c2csc(NC(=O)c3ccc(=O)[nH]c3)n2)c(C)n1Cc1ccccc1 | 31* | 7 | -14 | 9 | -1 | -3
CC(=O)c1cccc(NC(=S)NC2CCCCCCC2)c1 | / | 9 | -4 | 2 | -4 | -7
O=C(N/N=C/c1cc([N+](=O)[O-])ccc1O)NC12CC3CC(CC(C3)C1)C2 | 19 | 88* | 23 | 10 | -5 | -6
CCC1CCc2c(sc(NC(=O)c3ccoc3C)c2C(N)=O)C1 (configuration not stated) | 25* | 1 | 2 | -4 | -7 | -4
CN(C)CCOc1cc(Cl)cc(Cl)c1 | -1 | 11 | -8 | 1 | -6 | -5
O=C1OC[C@H]2CCCN2C(=O)[C@@H](CC(=O)N(CCO)Cc2ccccc2)C/C=C\C[C@@H]1Cc1ccc(F)cc1 | 6 | 31* | -7 | 3 | -3 | 8
O=C(O)c1cc(NS(=O)(=O)c2ccc(F)cc2)cc(NS(=O)(=O)c2ccc(F)cc2)c1 | 15 | 42* | 32* | 5 | -5 | -3
Cc1cccc(/C=N/NC(=O)CC(=O)NCCc2ccccc2)c1 | 2 | 1 | 0 | 9 | 11 | 4
O=[N+]([O-])c1ccc(/C=N/Nc2ccnc3cc(Cl)ccc23)o1 | 28* | 1 | -2 | 4 | 1 | 4
CCOc1cc(CNc2cccc3[nH]c(C)nc23)ccc1OC | 7 | 3 | 5 | 4 | 2 | 8
O=C(Nc1cccnc1)C1(c2ccccc2)CCCC1 | 5 | 19 | 1 | 10 | -2 | 4
O=C(COc1ccc(F)cc1Br)Nc1ccccc1N1CCCC1 | / | / | / | / | -5 | 16
O=C(COC(=O)c1cc(Br)ccc1O)NC1CCCCCC1 | 6 | 1 | 25 | 13 | -5 | -2
O=S(=O)(NCCC1=CCCCC1)c1cccc(S(=O)(=O)N2CCOCC2)c1 | 30* | 10 | -3 | 3 | -9 | -9
CCOC(=O)N1CCN(S(=O)(=O)N2CCCC(C(=O)NCCc3ccc(OCC)c(OCC)c3)C2)CC1 (configuration not stated) | 3 | 4 | -5 | 5 | -5 | -5
O=C(O)Cc1sc(N/N=C\c2ccncc2)nc1-c1ccccc1 | 25* | -1 | 4 | 1 | 9 | 11
CN(C(=O)c1cccnc1)c1nnc(-c2cnccn2)s1 | 5 | 2 | 3 | -3 | -7 | -4
CCOc1ccc(NS(=O)(=O)c2ccc(-c3coc(C)n3)cc2)cc1 | 29* | 3 | 3 | 10 | 4 | -4
CCCC(=O)Nc1nc(C)c(-c2csc(Nc3cc(OC)ccc3OC)n2)s1 | 29* | 12 | 7 | 15 | -5 | 7
COc1ccc(C(=O)NC(=O)COC(=O)c2ccc3ncsc3c2)cc1 | -3 | / | / | / | / | /
O=C(OCCc1cc2ccccc2c(=O)o1)c1ccc2c(c1)OCO2 | 5 | 0 | 8 | 0 | 1 | 12
O=C(c1ccccc1)N1CCN(S(=O)(=O)c2cccs2)CC1 | -2 | 3 | 6 | -7 | 4 | -5
Cc1cc(C(=O)OCC(=O)Nc2ccc(F)cc2F)c(C)o1 | 4 | 9 | 45* | 3 | 1 | -6
